Test results: article PMC7862700, “An all-to-all approach to the identification of sequence-specific readers for epigenetic DNA modifications on cytosine”

Experiments:
Experiment in all cases: DAPPL (digital affinity profiling via proximity ligation, sequencing); 10 mM Tris-HCl pH 7.5, 50 mM NaCl, 1 mM DTT, 4% glycerol, room temperature, 30 min; GST-TFs on glutathione beads, 16-mer random dsDNA library, 0.1% formaldehyde crosslink after washing; high values mean tight binding
Conditions in all cases: protein: recombinant; tags: N-terminal GST; dsDNA, one strand shown
ERF = biological target: T1, ERF (Homo sapiens, UniProt P50548 1-548)
T1 sequence: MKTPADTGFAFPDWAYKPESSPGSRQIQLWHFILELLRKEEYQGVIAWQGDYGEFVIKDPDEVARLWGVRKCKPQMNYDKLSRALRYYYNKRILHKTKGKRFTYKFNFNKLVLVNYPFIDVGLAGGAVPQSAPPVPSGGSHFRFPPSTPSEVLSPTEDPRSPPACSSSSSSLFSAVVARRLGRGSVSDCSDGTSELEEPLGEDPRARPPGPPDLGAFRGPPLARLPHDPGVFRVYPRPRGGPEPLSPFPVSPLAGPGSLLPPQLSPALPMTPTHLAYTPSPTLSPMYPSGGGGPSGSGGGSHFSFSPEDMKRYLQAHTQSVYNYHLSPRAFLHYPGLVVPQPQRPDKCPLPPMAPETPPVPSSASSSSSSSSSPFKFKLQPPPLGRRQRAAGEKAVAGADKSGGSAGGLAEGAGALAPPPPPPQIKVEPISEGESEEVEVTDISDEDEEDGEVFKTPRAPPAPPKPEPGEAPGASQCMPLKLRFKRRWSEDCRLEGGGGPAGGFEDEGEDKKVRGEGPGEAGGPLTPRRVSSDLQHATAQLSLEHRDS
In short: (§1)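 Binding signal is defined as a hexamer's read frequency for one factor over its frequency for the tag-only sample. To obtain reads, GST-fused human transcription factors were expressed in yeast, captured on glutathione beads, barcoded with DNA and pooled with that sample. Pools met 200 nmole of a 16-mer random double-stranded DNA library in Tris/NaCl/DTT/glycerol buffer for 30 min at room temperature before washing, 0.1% formaldehyde crosslinking, proximity ligation (BsaI/T4 ligase, 1 h, 37 °C), PCR and Illumina NextSeq500 sequencing.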

ETV3L = biological target: T2, ETV3L (Homo sapiens, UniProt Q6ZN32 1-361)
T2 sequence: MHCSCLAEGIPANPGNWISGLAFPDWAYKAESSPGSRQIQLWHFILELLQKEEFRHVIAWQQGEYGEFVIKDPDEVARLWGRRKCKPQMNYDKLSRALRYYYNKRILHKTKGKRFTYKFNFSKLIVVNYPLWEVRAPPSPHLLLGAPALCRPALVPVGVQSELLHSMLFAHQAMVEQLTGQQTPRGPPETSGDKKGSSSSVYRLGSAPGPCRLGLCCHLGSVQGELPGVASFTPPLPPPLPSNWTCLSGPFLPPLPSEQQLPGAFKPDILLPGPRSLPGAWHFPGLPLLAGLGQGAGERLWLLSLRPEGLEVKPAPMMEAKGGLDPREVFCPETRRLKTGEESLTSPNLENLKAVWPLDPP
In short: as §1

ETS2 = biological target: T3, ETS2 (Homo sapiens, UniProt P15036 1-469)
T3 sequence: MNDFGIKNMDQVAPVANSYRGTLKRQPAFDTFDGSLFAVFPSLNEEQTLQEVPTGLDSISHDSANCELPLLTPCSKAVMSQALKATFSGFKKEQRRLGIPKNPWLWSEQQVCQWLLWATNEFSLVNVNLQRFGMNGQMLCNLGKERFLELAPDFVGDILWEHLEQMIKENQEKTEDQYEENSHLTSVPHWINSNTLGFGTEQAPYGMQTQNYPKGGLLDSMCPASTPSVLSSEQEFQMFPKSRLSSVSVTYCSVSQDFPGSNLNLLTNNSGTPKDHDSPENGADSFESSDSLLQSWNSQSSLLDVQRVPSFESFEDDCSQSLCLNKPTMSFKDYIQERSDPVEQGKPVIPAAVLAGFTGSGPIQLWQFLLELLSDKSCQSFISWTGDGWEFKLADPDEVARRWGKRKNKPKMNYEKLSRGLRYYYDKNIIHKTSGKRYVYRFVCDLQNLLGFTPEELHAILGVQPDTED
In short: as §1

SPDEF = biological target: T4, SPDEF (Homo sapiens, UniProt O95238 1-335)
T4 sequence: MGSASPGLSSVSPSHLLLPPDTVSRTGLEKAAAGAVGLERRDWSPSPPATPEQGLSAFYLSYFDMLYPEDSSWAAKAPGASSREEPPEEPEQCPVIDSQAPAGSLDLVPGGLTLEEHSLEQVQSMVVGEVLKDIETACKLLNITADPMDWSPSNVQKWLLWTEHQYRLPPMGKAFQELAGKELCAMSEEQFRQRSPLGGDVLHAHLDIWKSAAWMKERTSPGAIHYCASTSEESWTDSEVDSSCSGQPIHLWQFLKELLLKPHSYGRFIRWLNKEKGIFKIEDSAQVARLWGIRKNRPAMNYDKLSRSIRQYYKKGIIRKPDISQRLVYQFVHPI
In short: as §1

ETV7 = biological target: T5, ETV7 (Homo sapiens, UniProt Q9Y603 1-341)
T5 sequence: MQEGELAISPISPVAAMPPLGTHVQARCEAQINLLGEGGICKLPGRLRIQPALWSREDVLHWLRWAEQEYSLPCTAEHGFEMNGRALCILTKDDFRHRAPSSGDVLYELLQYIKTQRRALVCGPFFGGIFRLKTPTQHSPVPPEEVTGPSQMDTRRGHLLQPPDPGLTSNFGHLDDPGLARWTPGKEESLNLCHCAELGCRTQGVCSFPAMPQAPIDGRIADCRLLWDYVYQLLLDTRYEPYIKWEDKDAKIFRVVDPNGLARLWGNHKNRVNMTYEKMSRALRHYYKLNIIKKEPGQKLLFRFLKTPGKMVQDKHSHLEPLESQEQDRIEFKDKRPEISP
In short: as §1

ELF5 = biological target: T6, ELF5 (Homo sapiens, UniProt Q9UKW6-2 1-255)
T6 sequence: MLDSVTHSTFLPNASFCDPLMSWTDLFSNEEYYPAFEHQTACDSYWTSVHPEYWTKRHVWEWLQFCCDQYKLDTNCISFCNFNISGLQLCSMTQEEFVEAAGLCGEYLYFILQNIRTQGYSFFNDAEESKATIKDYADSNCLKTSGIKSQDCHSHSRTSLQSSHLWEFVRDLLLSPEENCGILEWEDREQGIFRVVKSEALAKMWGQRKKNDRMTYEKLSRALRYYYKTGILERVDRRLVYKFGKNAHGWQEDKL
In short: as §1

ETV3 = biological target: T7, ETV3 (Homo sapiens, UniProt P41162-2 1-143)
T7 sequence: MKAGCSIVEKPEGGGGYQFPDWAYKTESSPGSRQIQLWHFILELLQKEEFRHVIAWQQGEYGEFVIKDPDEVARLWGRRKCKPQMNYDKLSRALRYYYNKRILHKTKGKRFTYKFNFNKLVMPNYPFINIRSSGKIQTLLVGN
In short: as §1

ETV6 = ETV6 (Homo sapiens, UniProt P41212 1-452)
In short: as §1

Chain of ETV6 (P41212 whole entry): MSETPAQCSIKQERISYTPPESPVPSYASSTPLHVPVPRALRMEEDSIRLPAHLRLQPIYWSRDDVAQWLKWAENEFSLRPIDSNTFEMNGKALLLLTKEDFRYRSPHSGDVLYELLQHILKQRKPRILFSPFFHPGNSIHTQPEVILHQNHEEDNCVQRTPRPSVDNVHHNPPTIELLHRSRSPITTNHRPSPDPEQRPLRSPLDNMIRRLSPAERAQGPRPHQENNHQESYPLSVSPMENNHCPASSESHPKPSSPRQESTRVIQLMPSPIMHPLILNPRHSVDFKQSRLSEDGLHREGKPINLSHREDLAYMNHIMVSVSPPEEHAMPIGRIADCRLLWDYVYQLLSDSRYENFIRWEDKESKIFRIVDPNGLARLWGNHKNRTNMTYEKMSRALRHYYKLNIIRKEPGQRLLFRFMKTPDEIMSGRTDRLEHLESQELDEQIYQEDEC

Sequence | binding signal (ERF) | binding signal (ETV3L) | binding signal (ETS2) | binding signal (SPDEF) | binding signal (ETV7) | binding signal (ELF5) | binding signal (ETV3) | binding signal (ETV6)
TGTTCC | 1.75 fold enrichment (6-mer frequency, TF over GST control) | 1.62 fold enrichment (6-mer frequency, TF over GST control) | 1.75 fold enrichment (6-mer frequency, TF over GST control) | 2.03 fold enrichment (6-mer frequency, TF over GST control) | 1.68 fold enrichment (6-mer frequency, TF over GST control) | 2.3 fold enrichment (6-mer frequency, TF over GST control) | 1.85 fold enrichment (6-mer frequency, TF over GST control) | 1.69 fold enrichment (6-mer frequency, TF over GST control)
CTTTGA | 1.18 fold enrichment (6-mer frequency, TF over GST control) | 1.11 fold enrichment (6-mer frequency, TF over GST control) | 1.15 fold enrichment (6-mer frequency, TF over GST control) | 1.1 fold enrichment (6-mer frequency, TF over GST control) | 1.34 fold enrichment (6-mer frequency, TF over GST control) | 1.16 fold enrichment (6-mer frequency, TF over GST control) | 1.35 fold enrichment (6-mer frequency, TF over GST control) | 1.25 fold enrichment (6-mer frequency, TF over GST control)
TTATTG | 1.37 fold enrichment (6-mer frequency, TF over GST control) | 1.37 fold enrichment (6-mer frequency, TF over GST control) | 1.27 fold enrichment (6-mer frequency, TF over GST control) | 1.21 fold enrichment (6-mer frequency, TF over GST control) | 1.4 fold enrichment (6-mer frequency, TF over GST control) | 1.2 fold enrichment (6-mer frequency, TF over GST control) | 1.34 fold enrichment (6-mer frequency, TF over GST control) | 1.27 fold enrichment (6-mer frequency, TF over GST control)
CTATTT | 1.63 fold enrichment (6-mer frequency, TF over GST control) | 1.82 fold enrichment (6-mer frequency, TF over GST control) | 1.71 fold enrichment (6-mer frequency, TF over GST control) | 1.57 fold enrichment (6-mer frequency, TF over GST control) | 1.66 fold enrichment (6-mer frequency, TF over GST control) | 1.72 fold enrichment (6-mer frequency, TF over GST control) | 1.63 fold enrichment (6-mer frequency, TF over GST control) | 1.9 fold enrichment (6-mer frequency, TF over GST control)
TTACCA | 1.07 fold enrichment (6-mer frequency, TF over GST control) | 1.07 fold enrichment (6-mer frequency, TF over GST control) | 1.13 fold enrichment (6-mer frequency, TF over GST control) | 1.09 fold enrichment (6-mer frequency, TF over GST control) | 1.12 fold enrichment (6-mer frequency, TF over GST control) | 1.04 fold enrichment (6-mer frequency, TF over GST control) | 1.16 fold enrichment (6-mer frequency, TF over GST control) | 1.07 fold enrichment (6-mer frequency, TF over GST control)
TATTAC | 1.22 fold enrichment (6-mer frequency, TF over GST control) | 1.2 fold enrichment (6-mer frequency, TF over GST control) | 1.18 fold enrichment (6-mer frequency, TF over GST control) | 1.23 fold enrichment (6-mer frequency, TF over GST control) | 1.16 fold enrichment (6-mer frequency, TF over GST control) | 1.16 fold enrichment (6-mer frequency, TF over GST control) | 1.24 fold enrichment (6-mer frequency, TF over GST control) | 1.28 fold enrichment (6-mer frequency, TF over GST control)
CAATTA | 1.13 fold enrichment (6-mer frequency, TF over GST control) | 1.11 fold enrichment (6-mer frequency, TF over GST control) | 1.16 fold enrichment (6-mer frequency, TF over GST control) | 1.06 fold enrichment (6-mer frequency, TF over GST control) | 1.15 fold enrichment (6-mer frequency, TF over GST control) | 1.13 fold enrichment (6-mer frequency, TF over GST control) | 1.18 fold enrichment (6-mer frequency, TF over GST control) | 1.05 fold enrichment (6-mer frequency, TF over GST control)
TCTTTA | 1.1 fold enrichment (6-mer frequency, TF over GST control) | 1.4 fold enrichment (6-mer frequency, TF over GST control) | 1.2 fold enrichment (6-mer frequency, TF over GST control) | 1.2 fold enrichment (6-mer frequency, TF over GST control) | 1.25 fold enrichment (6-mer frequency, TF over GST control) | 1.19 fold enrichment (6-mer frequency, TF over GST control) | 1.25 fold enrichment (6-mer frequency, TF over GST control) | 1.22 fold enrichment (6-mer frequency, TF over GST control)
